A selection: hits, their analogues and other compounds. The true share with any hit is near 10%.
JMJD2A Tudor inh – inhibitors of human JMJD2A Tudor domain. O75164. AlphaScreen JMJD2A-Tudor / H3K4me3 peptide binding. 390,000 tested, 4.4% active. AID 504339. Potency, µM (highest dose often 114 µM), actives largely listed as inhibitors; note: nearly all actives have a fitted effect of over 50% in size
HP1b chromo inh – blocks HP1-beta chromodomain binding to methylated histone tails. P83916. AlphaScreen HP1-beta / biotin-H3K9me3 peptide binding. Potency, µM (highest dose often 114 µM), actives largely listed as inhibitors. 390,000 tested, 0.56% active; note: nearly all actives have a fitted effect of over 70% in size
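AlphaScreen: HP1-beta (50 nM) preformed 30 min with biotin-H3(1-18)K9me3 peptide (50 nM) in PBS pH 7.4, 0.01% Tween-20. Compound added for 30 min at RT, then streptavidin donor/nickel chelate acceptor beads (10 ug/mL) for 30 min.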
GLS inh – inhibitors of human glutaminase (GLS); O94925; GLS enzymatic activity, qHTS titration; Potency, µM (top dose mostly 45.5 µM), actives largely listed as inhibitors; 410,000 tested, 0.21% active
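hKGA; 45 mM KH2PO4 pH 8.2 + 0.02% Tween-20; cpd via pin tool; 1 mM Gln soln; GluOx/HRP/Amplex Red; RT 30 min; fluor. t0 & final.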
G9a inh – inhibitors of human histone lysine methyltransferase G9a. Q96KQ7. G9a H3K9 monomethylation, AlphaScreen, 2 h. Potency, µM (top dose mostly 102 µM), actives largely listed as inhibitors. 350,000 tested, 8.8% active; note: nearly all actives have a fitted effect of over 75% in size
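Readings reflect AlphaScreen signal from monomethyl-H3K9 antibody detection. HMT at 20 nM; substrate b-H3K9 500 nM; cofactor SAM 20 uM; 2 h RT reaction; compounds tested as titrations in qHTS with 15 min preincubation.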
L3MBTL1 block – L3MBTL1 (human) inhibition. 230,000 tested, 0.66% active. AlphaScreen L3MBTL1–H3K9me1 peptide binding. Potency, µM (doses to about 57.1 µM), most hits filed as inhibitors; note: nearly all actives have a fitted effect of over 60% in size
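AlphaScreen proximity signal between nickel-chelate acceptor and streptavidin donor beads (final 10 ug/mL) reports binding of 50 nM L3MBTL1 to 75 nM biotin-H3 K9me1 peptide; complex incubated with compounds 30 min at room temperature; cefsulodin titration as control.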
BAZ2B inh – blocks human BAZ2B; Q9UIF8; AlphaScreen BAZ2B-H3K14Ac peptide displacement; Potency, µM (series often up to 114 µM), actives largely listed as inhibitors; AID 504333; 360,000 tested, 4.4% active; note: nearly all actives have a fitted effect of over 60% in size
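AlphaScreen luminescence quantifies BAZ2B engagement of H3K14Ac peptide; the protein and biotinylated peptide are both at 50 nM final, buffer PBS pH 7.4 with 0.01% Tween-20, all steps at room temperature.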
A number is an active result; 0 = inactive; ? = inconclusive; - = no result shown; ! = not active in a repeat; [ ] = another dose, or the depositor's remark. Calls come from the whole dose curve; as a rule, active = well fitted curve in the direction sought with a large enough effect; inconclusive = small, poorly fitted or top-dose-only effect, or another doubt; inactive = no such curve, though single readings can be large; an effect the other way counts as inactive or inconclusive.

SMILES	JMJD2A Tudor inh	HP1b chromo inh	GLS inh	G9a inh	L3MBTL1 block	BAZ2B inh
CCN=C1S/C(=C\c2cn(CC)c3ccccc23)C(=O)N1CC	0	0	0	0	0	0
O=C1Cc2cc(NS(=O)(=O)c3ccc([N+](=O)[O-])cc3)cc3c2N1CCC3	0	0	0	45µM	0	0
O=C(Nc1nnc(C2=COCCO2)o1)c1ccc([N+](=O)[O-])cc1	50µM	0	0	?	-	35µM
O=C(CSc1nnc(SCc2cccc3ccccc23)s1)N=Nc1c(O)[nH]c2ccccc12	-	-	-	?	0	50µM
COC(=O)c1sccc1NC(=O)Nc1ccc(C)cc1C	0	0	0	0	-	0
CCCOc1ccc(CNC(=O)CN2C(=O)c3cccnc3Oc3ccc(C)cc32)cc1	0	0	0	0	-	0
CC(=O)N1CCCc2cc(S(=O)(=O)NC(C(=O)NC(C)c3ccccc3)C(C)C)ccc21 (stereo not given)	0	0	-	0	0	0
O=C(Nc1nnc(SCCN2CCOCC2)s1)C1CC(=O)N(c2ccccc2)C1 (stereo not given)	0	0	0	44.7µM	-	0
N#Cc1c(-c2ccccc2)nc(SCC(=O)N(c2ccccc2)c2ccccc2)[nH]c1=O	0	0	0	?	0	0
c1ccc(Nc2ccccn2)nc1	?	0	0	0.5µM	-	?
COc1cccc(CNC(=O)c2cc3n(n2)CCCN(Cc2ccc(C)cc2)C3=O)c1OC	0	0	0	0[12.7 µM]	-	0
CCC(=O)OCCNc1cc(Sc2nc3ccccc3[nH]2)c2nonc2c1[N+](=O)[O-]	79µM	?	?	8.9µM	0	0
Cc1cc(=O)n(CC(=O)Nc2ccc(Cl)c(Cl)c2)c(-n2nc(C)cc2C)n1	?	0	0	0	-	?
CN1CCN(C(=S)NC(=O)c2ccc(S(=O)(=O)N3CCOCC3)cc2)CC1	44.7µM	0	0	?	0	?
COc1ccc(-c2nc3ccccc3s2)cc1NC(=O)c1cccc(F)c1	0	0	0	0	-	?
COc1cccc(C2=CC(c3ccc(C)cc3)n3ncnc3N2)c1 (stereo not given)	-	-	-	40µM	0	0
O=[N+]([O-])c1cccc(/C([O-])=C(/C(=S)Nc2ccccc2)[n+]2ccccc2)c1	?	0	0	10µM	0	0
Cc1nc(N/N=C/c2cccc(F)c2)cc(N2CCOCC2)n1	0	0	0	0	0	0
O=C1NN(c2ccccc2)C(=O)/C1=C\c1cccn1-c1ccc(Cl)c([N+](=O)[O-])c1	?	0	0	0	-	0
c1ccc(OCc2ccc(CCCN3CCOCC3)cc2)cc1	0	0	0	0[12.7 µM]	-	0
Cc1ccc(NC(=O)c2cnc(SCC(=O)N3CCOCC3)n(C)c2=O)cc1C	0	0	0	0	-	0
COc1ccc2ccccc2c1/C=N/Nc1ccc(Cl)c(C(=O)O)c1	0	?	?	44.7µM	-	?
O=c1[nH]c(=O)c2[nH]c(=S)n(-c3ccccc3)c2[nH]1	40µM	0	0	-	-	-
O=C(CC(Nc1ccc(F)cc1)C(=O)O)c1ccccc1 (stereo not given)	0	0	?	10µM	0[11.4 µM]	0
CCC(C)(C)n1nnnc1C(c1cc2cc(C)cc(C)c2[nH]c1=O)N1CCCC1 (stereo not given)	?	0	0	7.9µM	0	0
SMILES	JMJD2A Tudor inh	HP1b chromo inh	GLS inh	G9a inh	L3MBTL1 block	BAZ2B inh
CN1CCN(C(=S)NC(=O)c2ccccc2Cl)CC1	0	0	0	50µM	-	0
CCOC(=O)CCCCC(=O)c1[nH]c(=O)[nH]c1CSCCO	79µM	0	0	?	-	13µM
COCCCNC(=O)CCCn1c(=O)c2cccn2c2cccnc21	0	0	0	0	-	0
Cn1nnnc1Sc1ncnc2scc(-c3cccc4c3sc3ccccc34)c12	40µM!	0	0	-	0	-
Cc1ccc2c(c1)c(/C=C/c1cc[n+](C)cc1)c(C)n2C	?	0	0	45µM	-	0
CSCCC(NC(=O)c1cccc(S(=O)(=O)N2CCOCC2)c1)C(=O)Nc1ccc(F)cc1 (stereo not given)	0	0	0	7.08µM	0	0
CNC(=O)N/N=C(\N)c1ccccn1	?	0	0	10µM	0	?
CCN1CCN(C(=O)CCN(CC(C)C)c2nc(-c3cccs3)nc3ccccc23)CC1	0	-	-	-	-	-
O=C(Nc1ccccc1N1CCCC1)C1CCN(S(=O)(=O)c2ccccc2)CC1	?	0	0	50µM	0	0
C#CCOCCOCCOCCNc1nc(N2CCN(C(=O)[C@H](C)n3cc(CCCN=C(N)N)nn3)CC2)nc(N2CCN(C(=O)[C@H](Cc3ccc(O)cc3)n3cc(CCO)nn3)CC2)n1	-	-	-	32µM	0	?
CCn1c(/C(C#N)=C/c2ccccc2Cl)nc2ccccc21	0	0	0	0	-	0
CC(=O)Nc1ccc(/C=C2\Sc3ccccc3C2=O)cc1	0	0	0	0	0	?
O=C(CCS(=O)(=O)c1cc(Br)cc2c1N(C(=O)C1CC1)CC2)N1CCN(c2cccc(C(F)(F)F)c2)CC1	0	0	0	0	-	0
COc1ccc(C(=O)NC(c2ccc(Cl)cc2)c2cc(Cl)c3cccnc3c2O)cc1 (stereo not given)	0	0	0	0	-	0
CCc1ccc(CNC(=O)CCc2c(C)nn(-c3ccc(N4CCCC4)nn3)c2C)cc1	0	0	0	0	-	?
S=c1[nH]nc(-c2ccncc2)n1/N=C/c1ccccc1	7.9µM	0	0	1.3µM	0	0
Cc1ccc(-c2nc(S(=O)(=O)c3ccc(C)cc3)c(N3CCN(c4ccccc4)CC3)o2)cc1	?	0	0	0	-	?
CCOc1ccccc1N1CCN(C(=O)c2ccc3[nH]c4c(c3c2)CCCC4)CC1	45µM	?	0	40µM	0	40µM
O=C(O)C1NCCc2ccccc21 (stereo not given)	?	0	0	40µM	0	?
COc1cccc(-c2ccc(-c3noc(-c4ccccc4F)n3)c(OC)n2)c1	0	0	0	0[12.7 µM]	0[11.4 µM]	0
O=C(Nc1ccc2oc(-c3cccc(F)c3)nc2c1)c1ccc2ccccc2c1	0	0	0	?	-	0
CCC(=O)N1CCc2cc(S(=O)(=O)N3CCN(c4ccccc4F)CC3)ccc21	0	0	0	0	-	0
COc1ccc(C(=O)Nc2ccc(OCc3cc(=O)n4ccccc4n3)cc2)cc1	0	0	0	0	-	0
CN(Cc1ccccc1)c1nc2c(S(=O)(=O)c3cccc(Cl)c3)nnn2c2ccsc12	0	0	0	0	-	0
